Compounds with a hit are over-represented: about 3.5% of the library has one in this group of screens.
TEAD-YAP inh – TEAD-YAP interaction inhibition, primary screen, TEAD-YAP interaction inhibitor project, luminescence, HEK-TIYL cells; TEAD-Gal4/YAP UAS-luciferase luminescence; inhibition, % at 9.12 µM; 640,000 compounds, 1.4% hits; AID 1259422, 2018; in the data active means inhibition above about 32%;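 further: 0% = median of test compound wells and 100% = reference inhibitor wells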
FBW7 act – FBW7 E3 ligase activators, primary screen, biochemical, AlphaScreen, human; AlphaScreen FBW7–phospho-cyclin E peptide binding, activator screen; normalized activity (activation), % at 26.1 µM; 650,000 compounds, 0.13% hits; AID 1259310, 2017; in the data active means normalized activity above about 1.9%;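 further: purified mutant Fbw7 with reduced substrate affinity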
GPR151 ag – activators of human GPR151, primary screen, cell-based, PathHunter beta-arrestin, luminescence. PathHunter beta-arrestin GPR151 cells. activation, % at 11.2 µM. 650,000 compounds, 1% hits. AID 1508602, 2020. G-protein coupled receptor 151 (Homo sapiens), Q8TDV0; in the data active means activation above about 4.9%;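 further: 0% = median of compound wells and 100% = cells with positive control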
Target sequence (Q8TDV0 whole entry, looked up): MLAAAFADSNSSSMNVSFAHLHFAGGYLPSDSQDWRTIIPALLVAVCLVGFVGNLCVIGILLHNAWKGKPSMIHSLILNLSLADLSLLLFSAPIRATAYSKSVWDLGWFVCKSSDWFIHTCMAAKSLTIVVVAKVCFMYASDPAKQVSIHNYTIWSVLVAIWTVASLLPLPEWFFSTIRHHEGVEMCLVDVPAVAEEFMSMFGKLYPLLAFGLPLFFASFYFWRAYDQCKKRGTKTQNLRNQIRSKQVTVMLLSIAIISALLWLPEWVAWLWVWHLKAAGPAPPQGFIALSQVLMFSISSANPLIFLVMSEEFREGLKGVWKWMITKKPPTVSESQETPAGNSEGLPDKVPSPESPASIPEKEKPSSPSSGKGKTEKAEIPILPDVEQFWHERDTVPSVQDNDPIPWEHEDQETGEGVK
MITF inh – MITF inhibitors, primary screen, biochemical, AlphaScreen, human. inhibition, % at 2.6 µM. AlphaScreen MITF homodimerization, bead proximity signal. 650,000 compounds, 0.91% hits; in the data active means inhibition above about 50%;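 further: 0% = vehicle wells with protein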
Active calls of the source: *.

SMILES | TEAD-YAP inh | FBW7 act | GPR151 ag | MITF inh
Cc1ccnc(NC(c2ccc3c(c2)OCO3)c2ccc3cccnc3c2O)c1 (stereo not drawn) | 82* | 0 | 1 | 28
CCSc1cc([N+](=O)[O-])ccc1C(N)=O | 0 | 0 | 0 | -1
Cc1ccc(C(=O)Nc2ccc(NC(=O)C(F)(F)F)cc2)cc1 | 56* | 0 | -1 | 14
CCc1cc(-c2n[nH]c(C)c2-c2ccc3c(c2)OCCO3)c(O)cc1OC | 16 | 1 | -1 | 11
CN(C)c1ccc(-c2cnc3ccc(NCCc4ccccn4)nn23)cc1 | 29 | 0 | -1 | 31
COc1ccc(Br)c(C(=O)Nc2cc(C(=O)Nc3cccc(C(C)=O)c3)ccc2N2CC3CC(C2)c2cccc(=O)n2C3)c1 (stereo not drawn) | -9 | 0 | 0 | -1
Cc1ccccc1C(=O)N/N=C/c1ccc(O)c(Br)c1 | 71* | -1 | 1 | 0
CC(=O)Nc1ccnn1C1CCN(Cc2cnc(-c3ccccc3C)nc2)CC1 | 41* | 0 | -2 | 9
O=C(NCc1cccs1)c1cccnc1SCc1cccc(Br)c1 | -6 | 0 | 1 | -18
N#C/C(=N/Nc1cccc(C(F)(F)F)c1)C(=N)N1CCOCC1 | -29 | 1 | -1 | 3
Cc1ccc(NS(=O)(=O)c2cc(Br)cc3c2N(C(=O)C2CC2)CC3)cc1 | 40* | 0 | 1 | 2
COc1ccc(C2C(C(=O)Nc3ccccn3)c3ccccc3C(=O)N2C2CCCCC2)cc1 (stereo not drawn) | -17 | 0 | 0 | 12
O=[N+]([O-])c1cc(CN2CCN(c3cccc(C(F)(F)F)c3)CC2)c(O)c2ncccc12 | 20 | 0 | -1 | 19
Cc1nnc(SCC(=O)N2CCC(c3noc4ccc(F)cc34)CC2)s1 | 37* | 0 | 1 | -2
CCCCCOc1ccc(C(=O)CCNC(Cc2c[nH]c3ccccc23)C(=O)O)cc1 (stereo not drawn) | 1 | 0 | 1 | -8
COc1ccc(/C=C2/C(=O)NC(=O)N(Cc3ccco3)C2=O)cc1OC | 4 | -1 | 1 | 33
CCOc1ccc(C(=O)NCCCCCC(=O)O)cc1 | 20 | 0 | -1 | 12
O=C(O)c1ccccc1C(=O)Nc1nc(-c2ccc(Br)cc2)cs1 | 4 | 2.1* | 1 | 0
O=C(COc1ccc(Cl)cc1)NCc1cccs1 | -1 | 1 | 2 | 6
COc1cccc(/C=c2/sc3nc4ccccc4n3c2=O)c1 | 50* | 0 | -1 | -1
CCN(CC)c1nc2cc(OC)ccc2cc1C#N | 23 | 2.3* | -1 | -17
Clc1nc(NCCOc2ccccc2)c2ncn(C3CCCCC3)c2n1 | -1 | 0 | -1 | 8
O=C(NCc1ccccc1)C(=Cc1cccc(O)c1)C(=O)NCc1ccccc1 | 35* | 0 | 0 | 5
O=C(Nc1ccc(-c2ccc([N+](=O)[O-])cc2)cc1)c1ccccc1O | 45* | 0 | -1 | -2
COCCn1nnnc1C(c1cc2cccc(C)c2[nH]c1=O)N1CCCCCC1 (stereo not drawn) | 7 | 0 | 0 | 6
SMILES | TEAD-YAP inh | FBW7 act | GPR151 ag | MITF inh
O=C(NCCCn1ccnc1)Nc1c[nH]c2ccccc12 | -9 | -1 | 0 | 11
Cc1cc([N+](=O)[O-])ccc1NC(=O)/C(C#N)=C/c1cccc([N+](=O)[O-])c1 | 4 | 0 | 0 | 9
O=C(Cc1ccc(Br)cc1)N1CCC(c2nc3ccncc3c(=O)[nH]2)C1 (stereo not drawn) | 2 | 2.3* | -2 | 35
CCOC(=O)C1=CC2(SC=C(C(=O)OCC)S2)C2=C(S1)C(C)(C)N(C(=O)Cc1ccccc1)c1ccc(OCC)cc12 (stereo not drawn) | 3 | 1 | -1 | 12
CN(C)c1cccc(Nc2ccc(N3CCC(C(=O)Nc4ccc(N5CCOCC5)cc4)CC3)nn2)c1 | 1 | 0 | 0 | 16
Cc1cncc2cccc(NC3CCCN(C(=O)C(O)c4ccc(Br)cc4)C3)c12 (stereo not drawn) | 47* | 0 | 2 | 2
CC(C)=CCN1CCN(c2ccc3c(c2)CCC3)C1=O | -53 | 0 | 1 | -4
Cc1ccc(-n2ncc3c(N4CCOCC4)ncnc32)c(C)c1 | 58* | 0 | 1 | 0
OCC1CCCN1c1nccc(NCc2cccc(C(F)(F)F)c2)n1 (stereo not drawn) | 43* | 0 | 1 | -4
COc1ccc(N2C(N)=C(C#N)C(c3ccc(OC)c(OC)c3)C3=C2CC(C)(C)CC3=O)cc1 (stereo not drawn) | 40* | 0 | -1 | -1
Cc1cc(C(=O)N/N=C/c2ccc(O)c(O)c2O)c2ccccc2n1 | 17 | -1 | -2 | 82*
CSc1ccccc1C(=O)Nc1nc2nc(C)cc(C)c2s1 | -12 | 8.8* | 0 | 3

High-throughput results from PubChem.
